The values that follow come from paper PMC12136788.

Numbering of substitutions follows the chain as printed. Whole data set: some 24,000 sequences, median “enrichment r” near 0.99, cut for the highest 2% near 3.7. Many of the other results were omitted from the sample, so the highest values are more common in it than they were.

Sequences and labels used below:
B1: chr5:145543945:145543946:-_ENSG00000133706_ENST00000545646|hu_hu|hu_hu_hu_mus_True|58_98 (ssRNA)
RNA: GGGAGUUCUACAGUCCGACGAUCCUGAACGGCCAGUGGCGGGAAAUAAUCAAGCCAGUGCUCUGCUUCAGAAAACUUUACUAUCUCGUCAUCAGAGAGCCCAAGGGAUUUCAUAAUGUCCCACUGGUACUUAGAAGAUCCUGCCAACAGAGGAUUGAGCAUCA
B2: chrX:20248820:20248821:+_ENSMUSG00000001924_ENSMUST00000001989|mus_mus|mus_mus_mus_hu_True|78_78 (ssRNA)
RNA: GGGAGUUCUACAGUCCGACGAUCGGCGAAGUCCGUCACCACAAAGUCAGGUUCUGCCAGUGAUGCUACCAAGGAUUUAAAGCUAAUCUUCUUAGGUACUUUGACCUGACUGACGAUGCCUCCACGGAUGUAGUCGGAGAAGUUCAACAGAGGAUUGAGCAUCA
B3: chr1:66480114:66480115:+_ENSMUSG00000015222_ENSMUST00000024639|mus_hu|mus_mus_mus_hu_True|28_28 (ssRNA)
RNA: GGGAGUUCUACAGUCCGACGAUCUGGCCUGUGGCGGAUGUUCUUCAGAGAGCCACAUUUGGAUGUCACAUGGCUUAGGUCUAUUUUCUUGGUAACAAUUUGUACCUGACCCCCCUUAGGCUGGUAUUUGAUGUUGUCUGUUGACAACAGAGGAUUGAGCAUCA
B4: chrX:100668055:100668056:+_ENSG00000126945_ENST00000316594|hu_mus|FALSE|FALSE (ssRNA)
RNA: GGGAGUUCUACAGUCCGACGAUCGAGCUCUACAUAGCUAUGAUCAUAAGCUCCUCCACUUGUCCCUGCGGUAGAAUUCAAGAAGAGCUCCACAUAUCUGUGUUGCAUAUUUGCUUUAUCUUUUGCCAUAGCUGCCACAGCGUCCAACAGAGGAUUGAGCAUCA
B5: chr12:118471567:118471568:-_ENSG00000176871_ENST00000315436|hu_hu|motif|central (ssRNA)
RNA: GGGAGUUCUACAGUCCGACGAUCGCACUUGGCCAACAUCGAAGCAACUCUGACCACAGCAGGAGAGAACUUGAACCAAUGCGGCCACUGCAUCAGAAACACAAGGAUAGGUACUAGGCAGAAGCCAUCGUUCCCAGCGGAGGGCAACAGAGGAUUGAGCAUCA
B6: chr5:128448638:128448639:+_ENSG00000066583_ENST00000173527|hu_mus|hu_hu_hu_mus_False|18_48 (ssRNA)
RNA: GGGAGUUCUACAGUCCGACGAUCGGCACUCGCCUUAAUUAGGUUCUGAAUUUCCUUGAACUUCGGGUGGUCUUUGUCAGCCACCAGCUGAAGCAGAACAGCCUCACUAGUGGUCACUAUGAUCCCGGUGCGGGCAAGACGCUCCAACAGAGGAUUGAGCAUCA
B7: chr1:157160411:157160412:-_ENSMUSG00000026469_ENSMUST00000027741|mus_mus|motif|central (ssRNA)
RNA: GGGAGUUCUACAGUCCGACGAUCGAAUUCAAUCAGAAGAAAGCCACCCCGAUAGAUUCUUAUCAAGGGCCAUACAGUUCGGUCUGUUUCAAGUUUAAAUACAGCUGCAAACACAAGGGUAAUAUUCAGCACAAUGAAUAUUCCCAACAGAGGAUUGAGCAUCA
B8: chr1:157160411:157160412:-_ENSMUSG00000026469_ENSMUST00000027741|mus_mus|FALSE|FALSE (ssRNA)
RNA: B7 RNA with G80U, G81A
B9: chr16:68260615:68260616:+_ENSG00000072736_ENST00000346183|hu_hu|FALSE|FALSE (ssRNA)
RNA: GGGAGUUCUACAGUCCGACGAUCGAAACAAGAGAGCCUGCUGCAUUCACACUCAAAGCACCCAUCAUAUAAAAGUAUCCUAGUUAAAUAUAAAAAGCAAAGUUCAUUUCCCCAAAGCUCAAACAGCCUAUGCUGCUCCUGUUCCAACAGAGGAUUGAGCAUCA
B10: chr15:103023242:103023243:-_ENSMUSG00000009575_ENSMUST00000118152|mus_mus|FALSE|FALSE (ssRNA)
RNA: GGGAGUUCUACAGUCCGACGAUCAACUAGCAGCAUUGAUGAGGGGUUAAGGGAUUGGGGACAGAAACUCACCAAGGUCACUAAGUACUUCCAAACUUGGAAGUAGCUCAGUGAGGGCUAAAAAAACUUCGACUGAAGGUAUCCCAACAGAGGAUUGAGCAUCA
B11: chr1:26230221:26230222:-_ENSG00000117632_ENST00000374291|hu_mus|FALSE|FALSE (ssRNA)
RNA: GGGAGUUCUACAGUCCGACGAUCCUGGAUUUCCUCCAGGGAAAGGUCCUUCUUCUUUGGGGGGGAAAGGGGGAAAUCGGGGACAGAUUCUUUUGACCGAGGGCUGAGAAUCAGCUCAAAAGCCUGGCCUGAAGCGCGCUUCUCCAACAGAGGAUUGAGCAUCA
B12: chr14:67424093:67424094:-_ENSMUSG00000022048_ENSMUST00000022629|mus_mus|FALSE|FALSE (ssRNA)
RNA: GGGAGUUCUACAGUCCGACGAUCGGAGACCGAGUGCAGGGGGCCCAAGAGGAAGCCCCAGGAACUGGCUGCCCACAGCAACUAUCACAGGCUCUUUAAAAAAAAAAAAAAUGGAAGAAAGGAAGUCUCAGAAUGUCCUCAGGUCAACAGAGGAUUGAGCAUCA
B13: 72187872_72187992_6815_3pUTR_ENSG00000148730_ENST00000373218|human|control|control (ssRNA)
RNA: GGGAGUUCUACAGUCCGACGAUCGAGUGUCCUCUGGGCUCUUCAAGACACCUUCUUUAAGGUUUACCCCUGGAGUAGCAGAGGGUCUCCUCACCCAGGUGGAAAGAGAUGGGCUCCAUCUGCAGAUGAAGGAAAGGCACUGGCCAACAGAGGAUUGAGCAUCA
B14: chr5:145543945:145543946:-_ENSG00000133706_ENST00000545646|hu_hu|hu_hu_hu_mus_True|48_48 (ssRNA)
RNA: B1 RNA with C39U, U78C, C84G, G87U, G96C
B15: chr14:67424093:67424094:-_ENSMUSG00000022048_ENSMUST00000022629|mus_mus|motif|central (ssRNA)
RNA: B12 RNA with U82G, A83G
B16: chr17:35975164:35975165:-_ENSMUSG00000001525_ENSMUST00000001566|mus_hu|FALSE|FALSE (ssRNA)
RNA: GGGAGUUCUACAGUCCGACGAUCGGAAUGCGCCCCAGAGGCUGGAGCAGCGAGGUGCAAACGCGACGGCAGGAAGGUUCUGAGAGGGAGAAAGGAGAGGGGAGGGCGCGGAGGGAAAGCAGGCUGGGCGGGGCGCGCGUGCGCCAACAGAGGAUUGAGCAUCA
B17: chr10:70525781:70525782:+_ENSG00000060339_ENST00000535016|hu_hu|motif|central (ssRNA)
RNA: GGGAGUUCUACAGUCCGACGAUCUGAAUGUUCUUUAUUAUCCUCUAAUCUGUAGUCCAAUAGGACACUCAAAGACAUGAUGCGGCAAUCAAACUUGCCACUUUUUGCAGCCCAAUUUGGAUGUACAAUGAUGGCCGGUUCAUCCAACAGAGGAUUGAGCAUCA
B18: chr20:57415074:57415075:+_ENSG00000087460_ENST00000313949|hu_hu|motif|central (ssRNA)
RNA: GGGAGUUCUACAGUCCGACGAUCUCUGCAGAGAGUGGCUCCGAAGCACAUUGGCUGCUGGAGCCGGGAAAGGUACACCCGGUGAGGUGAGAAGCUGGCCCGGAGGUCCCAGCCUCACCUCCUUGUGAGGAGAAAAAGGGAAGCCAACAGAGGAUUGAGCAUCA
B19: chr17:23874276:23874277:-_ENSMUSG00000023909_ENSMUST00000024702|mus_mus|FALSE|FALSE (ssRNA)
RNA: GGGAGUUCUACAGUCCGACGAUCAGAGACUCUCACAGGUUAAACAGGGUAAAUUGGGAAAAAAAAAAAUGGUUUCCUUCUAAUGACAGCAAAACAAUGCCCAGGAGGGAAGAUGGCAAGGAAAGUGGAAGCUGGGGUUUGAAGCAACAGAGGAUUGAGCAUCA
B20: chr17:23874276:23874277:-_ENSMUSG00000023909_ENSMUST00000024702|mus_mus|motif|central (ssRNA)
RNA: B19 RNA with U80G, A81G
B21: chr1:220276048:220276049:+_ENSG00000067704_ENST00000302637|hu_hu|hu_hu_hu_mus_True|1_108 (ssRNA)
RNA: GGGAGUUCUACAGUCCGACGAUCGCAAACAGCUUCAUUGGCGGGAAUUGUCCAAGGCUGGGUGGUCCAAACUAAAACGCUAACAGGGGAUGAGGCAUCUGUAAGAGACUCCAACUUCGGAGGAGGUCUCAGGAGGGGAAAUUUCAACAGAGGAUUGAGCAUCA
B22: chr17:23874276:23874277:-_ENSMUSG00000023909_ENSMUST00000024702|mus_hu|FALSE|FALSE (ssRNA)
RNA: GGGAGUUCUACAGUCCGACGAUCUCUAACCCCACAGGUCACAGAGGGUAAAGAGGUCCCAAGAGGGAAAGGUUUCCUUCCAGCUGACACAGUAAAAUAGGAGCUUGGAGGGAAAAGGCAGGGAAGGAAGUUGGAGCGCCACGGCAACAGAGGAUUGAGCAUCA
B23: chrX:7396663:7396664:+_ENSMUSG00000031153_ENSMUST00000132456|mus_mus|motif|central (ssRNA)
RNA: GGGAGUUCUACAGUCCGACGAUCGCAAGGGCAUACAUGGAUGGAUCAGUGGGCAGAGGGACAGAUGGCAGACUGAUGGGCGGACCUGGGAAGUUGAUUGGAGGGUAAAAGAGGUGAACACAAAAGGGCGGUAGAUGACUGGAACAACAGAGGAUUGAGCAUCA
B24: chr18:38611996:38611997:+_ENSMUSG00000024425_ENSMUST00000025293|mus_mus|FALSE|FALSE (ssRNA)
RNA: GGGAGUUCUACAGUCCGACGAUCAAGACCAAAUCCUGAGAUGGCCCCAUACCUUCCCGCAGCUGAGGUGGUCAGGCAAAAAGACAAGAAAAACCCAAUCCAGUUGAAGAGGAAUGCCAUGAAAAAAGUUAACAUAAAAAUCCCCAACAGAGGAUUGAGCAUCA

For this test, the target named is T1, UNK ZnF1-3 (human, UniProt Q9C0B0 31-174).
T1 sequence: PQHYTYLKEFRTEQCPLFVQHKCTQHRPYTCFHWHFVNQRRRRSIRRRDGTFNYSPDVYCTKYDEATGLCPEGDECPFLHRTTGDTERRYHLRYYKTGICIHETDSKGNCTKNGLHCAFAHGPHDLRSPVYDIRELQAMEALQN
Briefly: nsRBNS (natural sequence RNA bind-n-seq); RBNS binding buffer (assumed for nsRBNS): 25 mM Tris pH 7.5, 150 mM KCl, 3 mM MgCl2, 0.01% Triton X-100, 500 ug/ml BSA, 20 U/ml SUPERase-In, 4 C; UNK is unkempt and MSI1 is Musashi-1; names of the RNAs are library labels; protein concentration not given here; high values mean tight binding.
In turn, B1 registered a binding signal of 1.23 enrichment R.

B2 came in with a binding signal of 0.842 enrichment R. B3 had a binding signal of 0.629 enrichment R.

Turning to B4, the binding signal came to 1 enrichment R. The result for B5 reads 1.61 enrichment R; that for B6, 0.517 enrichment R; that for B7, 0.944 enrichment R.

B8 showed a binding signal of 0.961 enrichment R. B9 came in with a binding signal of 4.02 enrichment R. For B10 the value was 1.71 enrichment R; for B11, 0.676 enrichment R; for B12, 3.82 enrichment R. The molecule B13 gave a binding signal of 1.96 enrichment R. B14: the binding signal came to 1.07 enrichment R. Regarding B15, the binding signal came out at 4.34 enrichment R. B16 had a binding signal of 2.69 enrichment R. For B17 the value was 0.442 enrichment R. The molecule B18 returned a binding signal of 0.876 enrichment R. The result for B19 reads 4.07 enrichment R. For B20 the value was 4.06 enrichment R; for B21, 1.61 enrichment R; for B22, 1.43 enrichment R.

The molecule B23 registered a binding signal of 2.58 enrichment R.

As for B24, the binding signal was 2.06 enrichment R.
